Data from PubChem BioAssay AID687020 (Broad Institute, 2013).
Hit rate of the full screen: of about 1,400 compounds, about 100 (7.1%) were called active. No rule for the calls is given here. Only a sample is shown. Results with a measured potency or affinity are listed apart.

Experiment: viability loss in Vero cells – cell-based, plate reader, cherry-pick samples, cytotoxicity control, dose response (AID 687020);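 also: compounds incubated with cells for three days before luminescence read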
Settings: series mostly up to 19.5 µM; activity change, negative = toxicity: at the top concentration

| SMILES | activity change, negative = toxicity |
| --- | --- |
| CCCCN1C(N)=NC[C@@H]1C(C)O (stereo partly drawn) | -16.1% (inactive) |
| O=C(COc1ccccc1)NCC(=O)N/N=C/c1ccc(Br)cc1 | 3.21% (inactive) |
| O=C(CCn1cncn1)N1CCCC(N2CCN(c3ccc(F)cc3)CC2)C1 (stereo not drawn) | -15.2% (inactive) |
| CCN(CC)CC(=O)N1CCCC(N2CCN(c3cccc(C(F)(F)F)c3)CC2)C1 (stereo not drawn) | -15.9% (inactive) |
| O=C(c1cc(C2CC2)on1)N1CCCC(N2CCN(c3cccc(C(F)(F)F)c3)CC2)C1 (stereo not drawn) | 3.52% (inactive) |
| C[C@@H]1CCCCO[C@H](CN(C)Cc2ccc(Cl)c(Cl)c2)[C@H](C)CN([C@@H](C)CO)C(=O)c2cc(NC(=O)c3ccccc3)ccc2O1 | -5.49% [at 21 µM] (inactive) |
| O=C(c1cccc(-c2cccc3nccn23)c1)N1CCOCC1 | 5.83% (inactive) |
| O=C(c1ccc2nccnc2c1)N1CCN(c2ccccc2)CC1 | -11.1% (inactive) |
| CCCCCCCCN1C(=O)[C@H](CC(=O)NCCC(C)C)C[C@@]2(C(=O)OCC)CCCC=C12 | -10.3% (inactive) |
| CCN1CCN(c2ccc(S(=O)(=O)N3CCCCC3)cc2NC(=O)c2ccc(C)c(C)c2)CC1 | -1.07% (inactive) |
| Cn1c(=O)n(C)c2cc(N3CCOCC3)c(NC(=O)c3ccc(F)cc3)cc21 | -1.46% (inactive) |
| CNC[C@@H]1OCCCC[C@H](C)Oc2ccc(NS(C)(=O)=O)cc2C(=O)N([C@@H](C)CO)C[C@@H]1C | 7.65% (inactive) |
| C=CCc1ccc(OCCCNCc2ccccc2)c(OC)c1 | 4.77% (inactive) |
| CN1CCN(CCOc2ccc(-c3ccccc3)cc2)CC1 | -3.13% (inactive) |
| Cc1cccc(OCCCN2CCC(C(O)(c3ccccc3)c3ccccc3)CC2)c1 | -11.6% (inactive) |
| CCc1cccc(OCCN2CCCC2)c1 | 7.48% (inactive) |
| c1ccc(-c2ccc(OCCN3CCOCC3)cc2)cc1 | -30.8% (inactive) |
| COc1ccccc1CN1CCCC(N2CCN(c3ccccc3OC)CC2)C1 (stereo not drawn) | -25.9% (inactive) |
| CCc1cc2c(=O)[nH]c(COC)nc2s1 | -6.45% (inactive) |
| CN(C(=O)COC(=O)c1ccc(S(=O)(=O)N2CCOCC2)cc1)c1ccccc1 | -15.2% (inactive) |
| COc1ccc(CNC(=O)C2CC(c3ccc(C(F)(F)F)cc3)=NO2)cc1 (stereo not drawn) | -24.9% (inactive) |
| COC(=O)[C@@H]1C[C@H]2CC[C@H](O)C[C@H]2N1Cc1ccc(C(F)(F)F)cc1 | -4.52% (inactive) |
| Nc1cccc(O)c1 | -6.53% (inactive) |
| COc1cc(CNc2nccn3ccnc23)cc(OC)c1 | -9.02% (inactive) |
| CCc1ccc(OCC(O)CN2CCN(c3ccccc3)CC2)cc1 (stereo not drawn) | -5.9% (inactive) |

| SMILES | activity change, negative = toxicity |
| --- | --- |
| NC(=O)C1CCN(CC(O)COc2ccc(-c3ccccc3)cc2)CC1 (stereo not drawn) | -5.66% (inactive) |
| COCC#Cc1ccc2c(c1)O[C@@H](CN(C)C(=O)Nc1ccccc1F)[C@H](C)CN([C@@H](C)CO)S2(=O)=O | 0.743% (inactive) |
| C[C@H]1CN([C@@H](C)CO)C(=O)Cc2cc(NC(=O)CCCCCC(=O)Nc3ccccc3N)ccc2O[C@H]1CN(C)Cc1ccc(C(F)(F)F)cc1 | 1.41% [at 21 µM] (inactive) |
| O=C(NNc1c(F)c(F)cc(F)c1F)C1CCN(S(=O)(=O)c2ccccc2F)CC1 | -10.5% (inactive) |
| CC1(C(=O)NS(=O)(=O)c2ccccc2C(F)(F)F)CCN1C(=O)CCc1ccccc1 (stereo not drawn) | -2.6% (inactive) |
| C[C@H](CO)N1C[C@H](C)[C@H](CN(C)C(=O)Nc2cccc3ccccc23)OCCCC[C@H](C)Oc2ccc(NS(=O)(=O)c3cn(C)cn3)cc2C1=O | 0.574% (inactive) |
| COc1ccc(C(C)NC(=O)c2ccccc2Cl)cc1OC (stereo not drawn) | 1.27% (inactive) |
| CCS(=O)(=O)Nc1ccc(C(=O)NCCSc2ccccc2)cc1 | -8.4% (inactive) |
| COc1ccccc1N(CC(=O)N1CCCC1)S(=O)(=O)c1ccc(C)cc1 | -2.96% (inactive) |
| COc1ccc(OC)c(-c2cc(C(=O)NC3CCCC3)c3ccccc3n2)c1 | -9.23% (inactive) |
| COc1ccc(C(=O)N2CCN(C3CCCCC3)CC2)cc1OC | -10.2% (inactive) |
| Cc1cc(N2CCN(C)CC2)n2nc(-c3ccc(Cl)cc3)nc2n1 | -1.64% (inactive) |
| COc1ccc(-c2nc(NCCCN(C)C)c3ccccc3n2)cc1 | -20.6% (inactive) |
| COc1ccc2nc(NN=Cc3cccc(C)n3)cc(C)c2c1 | -10.1% (inactive) |
| C[C@@H]1CN([C@H](C)CO)C(=O)c2cc(NC(=O)c3ccccc3)ccc2O[C@@H](C)CCCCO[C@@H]1CN(C)Cc1ccc(C(=O)O)cc1 | -0.937% (inactive) |
| C[C@@H]1CCCCO[C@@H](CN(C)Cc2ccc(C(=O)O)cc2)[C@H](C)CN([C@H](C)CO)C(=O)c2cc(NC(=O)c3ccccc3)ccc2O1 | -7.9% (inactive) |
| Cc1ccc(CN(C)c2ccc(S(=O)(=O)N3CCCC3)cn2)cc1 | -3.39% (inactive) |
| COc1cc(C(=O)NCc2cccc(Cl)c2)ccc1OCC(=O)N1CCOCC1 | 2.08% (inactive) |
| COc1ccc(C(=O)NCCOc2cccc(Oc3ccccc3)c2)cc1OC | -17.2% (inactive) |
| O=C(C[C@@H]1CC[C@@H]2[C@H](COC[C@H](O)CN2Cc2cccc(Cl)c2)O1)N1CCOCC1 | -2.6% (inactive) |
| COC(=O)C1=C(C)N(Cc2cccc(C(F)(F)F)c2)C(=NCC2CC2)NC1c1ccc(F)cc1 (stereo not drawn) | -0.751% (inactive) |
| C[C@@H]1CN([C@@H](C)CO)C(=O)c2cc(NS(=O)(=O)c3ccc(F)cc3)ccc2O[C@@H](C)CCCCO[C@@H]1CN(C)C(=O)CCCN(C)C | -2.95% (inactive) |
| CCOC(=O)Nc1ccc(N2CCOCC2)c(S(=O)(=O)N2CCOCC2)c1 | -7.3% (inactive) |
| CCCCN1C[C@H](Cc2ccccc2)[C@@H](CC(=O)Nc2ccccc2)C1=O | -6.93% (inactive) |
| O=C(CC1NCCN(Cc2ccccc2)C1=O)Nc1ccccc1 (stereo not drawn) | -3.62% (inactive) |

| SMILES | activity change, negative = toxicity |
| --- | --- |
| Cc1ccc(S(=O)(=O)N(c2nc(NC(C)C)nc(NC(C)C)n2)n2cnnc2)cc1 | -22% (inactive) |
| C=CCOc1ccccc1OCC(O)CNC(C)C (stereo not drawn) | 4.09% (inactive) |
| N#C[C@@H]1[C@H](c2ccc(C#Cc3ccccc3F)cc2)[C@H](CO)N1C(=O)C1CCC1 | -7.04% (inactive) |
| CC(C)CCn1c2ccccc2c2cc(CC(N)=O)ccc21 | -9.09% (inactive) |
| CC1(Cc2cccc(F)c2)C(=O)Nc2ccc(-c3cccnc3)cc21 (stereo not drawn) | 2.56% (inactive) |
| COc1cc(OC)cc(C(=O)Nc2ccc3nc4n(c(=O)c3c2)CCCC4)c1 | -1.48% (inactive) |
| O=C(Nc1ccc2nc3n(c(=O)c2c1)CCCC3)c1ccccc1F | -0.515% (inactive) |
| CC(C)(C)c1ccc(C(=O)Nc2ccc3c(c2)C(=O)NC3=O)cc1 | -3.44% (inactive) |
| CC(NC(=O)c1ccccc1)C(=O)OCn1nnc2ccccc2c1=O (stereo not drawn) | 2.95% (inactive) |
| CCCc1nc2ccccc2n1C(C)C(=O)NC(C)(C)C (stereo not drawn) | -9.03% (inactive) |
| Cc1cc(C)cc(NC(=O)Cn2nnc(C(=O)NCc3cccs3)c2N)c1 | -0.976% (inactive) |
| CN(C)CCCN1c2ccccc2Sc2ccc3ccccc3c21 | -27.7% (inactive) |
| CC(C)NC(=O)Nc1ccc2c(c1)C(=O)N([C@H](C)CO)C[C@H](C)[C@H](CN(C)CC1CC1)OCCCC[C@@H](C)O2 | -0.509% (inactive) |
| CCCN1[C@H](C(=O)NCC(F)(F)F)[C@@H](CO)[C@@H]2Cn3c(ccc(-c4ccccc4)c3=O)[C@@H]21 | -4.76% (inactive) |
| CCOC(=O)c1ccc(NC(=O)c2nc[nH]c2C(=O)NC[C@H](C)O)cc1 | -3.85% (inactive) |
| C[C@H](CO)N1C[C@H](C)[C@@H](CN(C)S(C)(=O)=O)Oc2ccc(NC(=O)Nc3ccccc3)cc2C1=O | -2.06% (inactive) |
| CCN(C)C1CN(Cc2cn(Cc3ccccc3)nn2)S(=O)(=O)C1 (stereo not drawn) | 2.96% (inactive) |
| Cc1ccc(Cn2cc(CN3CC(N4CCSCC4)CS3(=O)=O)nn2)cc1 (stereo not drawn) | -18.6% (inactive) |
| COc1ccc(-c2cnc3n2CCCCC3)cc1 | -10.8% (inactive) |
| CC(=O)N1CCN(C(=O)COC(=O)COc2c(C)cc(C)cc2C)CC1 | -0.176% (inactive) |
| Cc1ccc(S(=O)(=O)N2CCOCC2)cc1NC(=O)CN(C)CC(=O)Nc1cccc(F)c1 | -8.86% (inactive) |
| COc1cccc(NC(=O)CN(C)C(=O)Cc2ccc3c(c2)OCCO3)c1 | -3.6% (inactive) |
| COC(=O)c1cn(C(=O)c2ccc(OC)c(OC)c2)c2ccccc12 | -6.84% (inactive) |
| COc1ccc(COC(=O)C2=C(C)NC(=O)NC2c2ccccc2F)cc1 (stereo not drawn) | -12.5% (inactive) |
| CCN(CC)C(=O)C1CCN(Cc2ccc(OCc3ccccc3)cc2)CC1 | -30.8% (inactive) |

| SMILES | activity change, negative = toxicity |
| --- | --- |
| N#CC[C@H](c1ccccc1)N1CCN(Cc2ccccc2)CCC1=O | -10% (inactive) |
| CC(C)C[C@@H](COc1ccccc1)N1CCN(CCc2ccccc2)CCC1=O | -23.9% (inactive) |
| CCCN1CCC(=O)N([C@H](CSc2ccccc2)Cc2ccccc2)CC1 | -25.2% (inactive) |
| Cc1noc(C)c1NC(=O)Nc1ccc2c(c1)CC(=O)N([C@@H](C)CO)C[C@H](C)[C@@H](CN(C)C(=O)Nc1ccccc1)O2 | 6.21% (inactive) |
| CCOc1ccc2[nH]cc(S(=O)(=O)c3ccc(C)cc3)c(=O)c2c1 | -24.2% (inactive) |
| O=C(Oc1ccccc1)c1ccccc1C(=O)Oc1ccccc1 | -7.5% (inactive) |
| COc1ccc(NC(=O)c2cc3ccccc3cc2O)cc1 | 6.74% (inactive) |
| COc1ccc(N2CCN(CC(O)COc3ccc(F)cc3)CC2)cc1 (stereo not drawn) | -1.99% (inactive) |
| Clc1cc(Br)ccc1OCCCn1ccnc1 | -4.92% (inactive) |
| Clc1cc(Br)ccc1OCCOCCN1CCCC1 | -12.9% (inactive) |
| N#CCc1ccc(NC(=O)c2cc(S(=O)(=O)N3CCOCC3)ccc2Cl)cc1 | 4.07% (inactive) |
| COc1ccc(-c2cc(N3C(=O)Nc4ccccc4N3O)n[nH]2)cc1OC | -3.7% (inactive) |
| CCNC(=O)N(C)C[C@H]1N[C@@](CC)(C(=O)OC)[C@H]2C(=O)N(Cc3ccccc3)C(=O)[C@@H]12 | 3.78% (inactive) |
| Cc1ccccc1N1Cc2ccccc2C1=O | -17.1% (inactive) |
| CN1CCN(S(=O)(=O)c2cccs2)CC1 | -29.2% (inactive) |
| COC(=O)N1CCCCC1c1cc(C(=O)Nc2ccccc2Cl)no1 (stereo not drawn) | -0.256% (inactive) |
| Cc1ccc(F)cc1C(=O)N1CCCCC1c1cc(C(=O)NC(C)C)no1 (stereo not drawn) | -4.27% (inactive) |
| COc1ccc(S(=O)(=O)N2CCCCC2c2cc(C(=O)Nc3ccccc3)no2)cc1 (stereo not drawn) | -19.9% (inactive) |
| O=C(NCc1ccc(Cl)c(Cl)c1)c1cc(C2CCCCN2C(=O)OCCF)on1 (stereo not drawn) | -31.1% (inactive) |
| Cc1ccc(NC(=O)C2CCN(S(C)(=O)=O)CC2)cc1Cl | -5.63% (inactive) |
| C[C@H](NC(=O)[C@H]1[C@H](CO)[C@H]2Cn3c(cccc3=O)[C@@H]1N2Cc1cccnc1)c1ccccc1 | -1.47% [at 21 µM] (inactive) |
| CC(C)(C(=O)N1CCC1(C)C(=O)Nc1ccccc1Br)c1ccccc1 (stereo not drawn) | -3.5% (inactive) |
| Cc1c(C(=O)NCc2ccc(C#N)cc2)sc(=O)n1Cc1ccccn1 | -13.9% (inactive) |
